Assay results published in PubChem BioAssay (Tox21).
Inconclusive results are not listed. Active and inactive are the calls of the source. Unless noted, the call rests on the fitted dose curve; in most records, active means well fitted curve in the direction sought with a large enough effect in the repeat runs; inconclusive means weak or mixed curves; inactive means no such curve, though single readings can be large; an effect the other way counts as inactive or inconclusive.

What was measured:
[1] = qHTS assay to identify small molecule agonists of H2AX (AID 1224845; active means well fitted activation curve with a large enough effect in the signal ratio in the repeat runs, not every such curve was filed as active; the % refers to the signal ratio)
In short: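 Wild-type CHO-K1 cells, plated overnight, exposed 3hr at 37C to 15 concentrations (0.76% DMSO final). Lysed, then HTRF anti-pH2AX (S139) cryptate and anti-H2AX-d2 antibodies, 24 hr room temperature; 665/620 nm emission read.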

[2] = qHTS assay to identify small molecule agonists of the hypoxia (HIF-1) signaling pathway (AID 1224846; active means well fitted activation curve with a large enough effect in the signal ratio in the repeat runs, not every such curve was filed as active; the % refers to the signal ratio)
In short: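 Compounds added to ME-180 cells carrying hypoxia-response-element beta-lactamase reporter (0.5% dialyzed FBS, 5 h preplating), 17 h at 37C; agonist activity detected by CCF4-AM B/G FRET read-out.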

[3] = qHTS assay to identify small molecule agonists of H2AX - cell viability counter screen (AID 1224847; calls by dose curve; further: nearly all actives have a fitted effect of over 30% in size; further: potency means the concentration at half of the fitted maximal effect; on activity change, negative = cytotoxicity: top concentration of the series differs between compounds)
In short: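 CHO-K1 cells plated overnight at 37C, then exposed 3 h at 37C to compounds at 15 concentrations (0.76% DMSO final). Viability by CellTiter-Glo luminescence after 30 min at room temperature.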

[4] = qHTS RealTime-Glo MT Cell Viability Assay in HepG2 cells - 24 hour (AID 1224867); further: nearly all actives have a fitted effect of over 50% in size; further: potency means the concentration at half of the fitted maximal effect
In short: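 HepG2 cells were seeded at 600 cells/well together with NanoLuc luciferase and a cell-permeant prosubstrate, preincubated 5 h at 37 C/5% CO2, then pin-dosed with compounds in DMSO. Nonlytic luminescence from viable cells was read at each time point.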

[5] = qHTS RealTime-Glo MT Cell Viability Assay in HEK293 cells - 32 hour (AID 1224868); further: nearly all actives have a fitted effect of over 50% in size; further: potency means the concentration at half of the fitted maximal effect; on activity change, negative = cytotoxic: top concentration of the series differs between compounds
In short: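 HEK293 cells were seeded at 600 cells/well together with NanoLuc luciferase and cell-permeant prosubstrate, preincubated 5 h at 37 C/5% CO2, then given compound in DMSO by pintool. Luminescence from viable-cell prosubstrate reduction was read repeatedly over 40 h.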

[6] = A CellTox Green Cytotoxicity Assay to monitor cytotoxicity in HEK293 cells - 0 hour (AID 1224869); further: nearly all actives have a fitted effect of over 50% in size
In short: (§1)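 Fluorescence from a DNA-binding dye excluded by viable cells was measured repeatedly in the same HEK293 wells (600 cells/well) during continuous compound exposure at 37 C. Each assay gives one read point: 0, 8, 16, 24, 32 or 40 h.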

[7] = qHTS RealTime-Glo MT Cell Viability Assay in HepG2 cells - 40 hour (AID 1224870); further: nearly all actives have a fitted effect of over 50% in size; further: potency means the concentration at half of the fitted maximal effect
In short: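 HepG2 cells (600/well) mixed with RealTime-Glo MT reagent, settled 5 h at 37 C/5% CO2 before compound addition. Nonlytic NanoLuc luminescence from viable-cell prosubstrate reduction read repeatedly during 40 h treatment at 37 C.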

[8] = A CellTox Green Cytotoxicity Assay to monitor cytotoxicity in HEK293 cells - 40 hour (AID 1224871); further: nearly all actives have a fitted effect of over 45% in size; further: potency means the concentration at half of the fitted maximal effect
In short: as §1

[9] = qHTS assay to identify small molecule antagonists of the estrogen related receptor (ERR) signaling pathway from Tox21 library (AID 1224848); further: nearly all actives have a fitted effect of over 50% in size; further: potency means the concentration at half of the fitted maximal effect
In short: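 Quantitative high-throughput format: ERR reporter cells (2,000/well) pre-incubated 6 h, treated 18 h at 37 C with compounds in DMSO alongside positive and negative controls, then read by ONE-Glo luminescence.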

[10] = qHTS assay to identify small molecule agonists of the estrogen related receptor (ERR) signaling pathway from Tox21 library (AID 1224849; calls by dose curve; further: nearly all actives have a fitted effect of over 15% in size); details: ERR reporter cell line, ONE-Glo luciferase, 18 h; at 92.4 µM (top of the series) unless noted
In short: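 Luminescent agonist read-out (One-Glo, 30-minute room-temperature incubation) following 18-hour compound treatment at 37 C of the ERR cell line, which had been plated 6 hours before dosing.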
On the % scale 0 is the no-effect control and ±100 the full control effect.

O=C1[C@@H]2[C@H]3CC[C@H](C3)[C@@H]2C(=O)N1CCCCN1CCN(c2ncccn2)CC1
inactive: Potency [1] | outcome [2] | Potency [3] | Potency [4] | Potency [5] | Potency [6] | Potency [7] | Potency [8]

CCC(Cl)CC(Cl)C(Cl)C(Cl)C(Cl)C(C)Cl (stereo unspecified)
inactive: activation (H2AX phosphorylation) [1] -1.57% [at 31.6 µM] | activation [2] 0.0674% [at 15.8 µM] | activity change, negative = cytotoxicity [3] -5.22% [at 31.6 µM] | activity change, negative = cytotoxicity [4] -1.2% [at 15.8 µM] | cytotoxicity [6] 15.1% [at 15.8 µM] | activity change, negative = cytotoxic [7] -0.479% [at 15.8 µM]

O=C(O)c1cc(Cl)cc(Cl)c1O
inactive: Potency [1] | outcome [2] | Potency [9] | activity change, positive = activation [10] 0.37% | Potency [4] | Potency [5] | Potency [6] | Potency [7] | Potency [8]

CC(=O)N[C@@H](Cc1ccc(O)cc1)C(=O)O
inactive: Potency [1] | Potency [3] | Potency [9] | activity change, positive = activation [10] 1.4% [at 42.5 µM] | Potency [4] | Potency [5] | Potency [6] | Potency [7] | Potency [8]

CC(=O)OCC(=O)[C@@]1(OC(C)=O)[C@@H](C)C[C@H]2[C@@H]3C[C@H](F)C4=CC(=O)C=C[C@]4(C)[C@@]3(F)[C@@H](O)C[C@@]21C
inactive: Potency [1] | Potency [3] | Potency [4] | Potency [5] | Potency [6] | Potency [7] | Potency [8]

CCSC(=O)N(CC)CC
inactive: Potency [1] | outcome [2] | Potency [4] | Potency [5] | Potency [6] | Potency [7] | Potency [8]

O=C(O)CCC(=O)c1ccc(-c2ccccc2)cc1
inactive: Potency [1] | outcome [2] | Potency [3] | Potency [4] | Potency [5] | Potency [6] | Potency [7] | Potency [8]

O[C@@H](CNC[C@H](O)[C@H]1CCc2cc(F)ccc2O1)[C@@H]1CCc2cc(F)ccc2O1
inactive: Potency [1] | outcome [2] | activity change, positive = activation [10] -67.5% [at 42.5 µM] | Potency [6]
active: Potency [4] 16.9 µM | Potency [5] 19 µM | Potency [7] 15.1 µM | Potency [8] 26.8 µM

Nc1nc2ccc(OC(F)(F)F)cc2s1
inactive: Potency [1] | Potency [3] | Potency [4] | Potency [6] | Potency [7] | Potency [8]

CC(C(=O)O)c1ccc(C(=O)c2cccs2)cc1 (stereo unspecified)
inactive: Potency [1] | Potency [3] | Potency [4] | Potency [5] | Potency [6] | Potency [7] | Potency [8]

CC(C)OC(=O)c1ccccc1C(=O)OC(C)C
inactive: outcome [2] | Potency [3] | Potency [4] | Potency [5] | Potency [6] | Potency [7] | Potency [8]

CCN(Cc1cccc(S(=O)(=O)O)c1)c1ccc(C(=C2C=CC(=[N+](CC)Cc3cccc(S(=O)(=O)O)c3)C=C2)c2ccccc2S(=O)(=O)[O-])cc1
active: Potency [3] 25.4 µM | Potency [9] 15.4 µM
inactive: outcome [2] | activity change, positive = activation [10] -48.9% [at 42.5 µM] | Potency [4] | Potency [5] | Potency [6] | Potency [7] | Potency [8]

Cc1ccc2nc(N)[nH]c(=O)c2c1Sc1ccncc1
inactive: outcome [2] | Potency [3] | activity change, positive = activation [10] -24.3% [at 42.5 µM] | Potency [6] | Potency [7] | Potency [8]

CCOC(=O)c1c(N)sc2c1CCN(Cc1ccccc1)C2
active: Potency [5] 21.3 µM
inactive: outcome [2] | Potency [3] | Potency [4] | Potency [6] | Potency [7] | Potency [8]

CC[C@H]1OC(=O)[C@H](C)[C@@H](O[C@H]2C[C@@](C)(OC)[C@@H](O)[C@H](C)O2)[C@H](C)[C@@H](O[C@@H]2O[C@H](C)C[C@H](N(C)C)[C@H]2O)[C@](C)(O)C[C@@H](C)/C(=N\OCOCCOC)[C@H](C)[C@@H](O)[C@]1(C)O
inactive: outcome [2] | Potency [3] | activity change, positive = activation [10] -14.4% [at 42.5 µM] | Potency [4] | Potency [5] | Potency [6] | Potency [7] | Potency [8]

CN1CCCN(C(c2ccccc2)c2ccc(Cl)cc2)CC1 (stereo unspecified)
inactive: Potency [1] | activity change, positive = activation [10] -29.3% [at 42.5 µM] | Potency [6]
active: Potency [8] 26.8 µM

O=C1NC(=O)c2cccc3cccc1c23
inactive: outcome [2] | Potency [3] | Potency [4] | Potency [5] | Potency [6] | Potency [7] | Potency [8]

CCN(CC)c1cccc(O)c1
inactive: outcome [2] | Potency [3] | Potency [9] | activity change, positive = activation [10] 2.77% | Potency [4] | Potency [5] | Potency [6] | Potency [7] | Potency [8]

CC1=C2[C@@H]([C@H](C)CC[C@H]2/C=C(\C)C(=O)O)[C@H](O)C1
inactive: outcome [2] | Potency [3] | Potency [4] | Potency [5] | Potency [6] | Potency [7] | Potency [8]

O=C(O)CO
inactive: outcome [2] | Potency [3] | Potency [4] | Potency [5] | Potency [6] | Potency [7] | Potency [8]

CC(C)(C)C1(CCc2ccc(Cl)cc2)CO1 (stereo unspecified)
inactive: outcome [2] | Potency [3] | Potency [4] | Potency [5] | Potency [6] | Potency [7] | Potency [8]

CO[C@@H]1[C@@H](OC)[C@H](C)[C@@](O)(CC(=O)O)O[C@H]1[C@H](C)[C@H]1O[C@@]2(CC[C@@](C)([C@H]3CC[C@@](C)([C@@H]4O[C@@H]([C@H]5O[C@](C)(O)[C@H](C)C[C@@H]5C)C[C@@H]4OC4C[C@H](OC)[C@@H](OC)[C@H](C)O4)O3)O2)C[C@H](O)[C@H]1C (stereo partly specified)
inactive: Potency [1] | Potency [6]
active: Potency [4] 5.35 µM | Potency [5] 3.01 µM | Potency [7] 6.01 µM | Potency [8] 4.77 µM

CC(CCc1ccc(O)cc1)NCCc1ccc(O)c(O)c1 (stereo unspecified)
inactive: outcome [2] | Potency [3] | Potency [9] | activity change, positive = activation [10] -12.3% [at 42.5 µM] | Potency [4] | Potency [5] | Potency [6] | Potency [7] | Potency [8]

Nc1ccc(NC(=O)c2ccc(N)cc2)cc1
inactive: outcome [2] | Potency [3] | Potency [9] | Potency [4] | Potency [5] | Potency [6] | Potency [7] | Potency [8]
